Laboratory results reported in PubChem BioAssay (NCATS).
Inconclusive results are not listed. Activity calls are given as the source filed them. The call rests on the fitted dose curve; in most records, active means well fitted curve in the direction sought with a large enough effect; inconclusive means small, poorly fitted or top-dose-only effect, or another doubt; inactive means no such curve, though single readings can be large; an effect the other way counts as inactive or inconclusive. Where a SMILES comes first, the peptide text is derived from it. The star is where a group is joined. Cbz = O=C(OCc1ccccc1)*; CH2F = FC*

Columns and labels:
[1] = target: Calcium and integrin-binding protein 1 (Homo sapiens) (UniProt Q99828); assay: Primary qHTS for Identification of Calcium Integrin Binding Protein 1 (CIB1) Competitor (AID 1508620); conditions: CIB1-GST / FITC-alphaIIb peptide fluorescence polarization; series mostly up to 57.7 µM;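 further: GST tagged CIB1 binding a fluorescein labelled alphaIIb integrin peptide tracer; top concentration of the series differs between compounds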
Sequence of Calcium and integrin-binding protein 1 (Homo sapiens) (Q99828 whole entry, looked up): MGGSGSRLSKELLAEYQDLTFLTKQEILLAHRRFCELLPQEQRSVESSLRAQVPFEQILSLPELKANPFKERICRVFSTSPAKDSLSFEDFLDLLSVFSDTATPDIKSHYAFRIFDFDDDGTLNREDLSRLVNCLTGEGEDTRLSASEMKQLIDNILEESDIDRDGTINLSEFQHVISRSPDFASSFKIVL
Outline: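 CIB1-GST (1 uM final) and compound incubated 15 min at room temperature before adding FITC-alphaIIb peptide tracer (100 nM final). Competition for binding read by fluorescence polarization (ex 480, em 540) after another 15 min at room temperature.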

[2] = Primary qHTS for inhibitors of nuclear receptor binding SET domain protein 2 (NSD2) in an isogenic RCH-ACV NSD2 p.E1099K mutant (9B) (AID 1645876); conditions: RCH-ACV NSD2 E1099K (9B) viability, CellTiter-Glo, 72 h; series mostly up to 44.9 µM; further: nearly all actives have a fitted effect of over 70% in size
[3] = Primary qHTS for inhibitors of nuclear receptor binding SET domain protein 2 (NSD2) in an RCH-ACV wild type WT cells (2C) (AID 1645877); conditions: RCH-ACV (leukaemia line) NSD2 WT (2C) viability, CellTiter-Glo, 72 h; series mostly up to 44.9 µM; further: nearly all actives have a fitted effect of over 70% in size
On the % scale 0 is the no-effect control and ±100 the full control effect.

C[C@@H]1O[C@@H](O[C@H]2[C@H](O[C@H]3[C@H](O[C@H]4CC[C@@]5(C)C(CC[C@]6(C)C5CC=C5[C@@H]7CC(C)(C)C[C@@H](O)[C@]7(C)CC[C@]56C)[C@@]4(C)CO)O[C@H](C(=O)O)[C@@H](O)[C@@H]3O)O[C@H](CO)[C@H](O)[C@@H]2O)[C@H](O)[C@H](O)[C@H]1O (stereo not given in full)
inactive: Potency [1] | outcome [2] inactive [at 9.23 µM] | outcome [3] inactive [at 9.23 µM]

CC1CCC2(C(=O)O)CCC3(C)C(=CCC4C5(C)CCC(O)C(C)(C(=O)O)C5CCC43C)C2C1(C)O (stereo not given)
inactive: Potency [1] | Potency [2] | Potency [3]

C/C1=C\CC[C@]2(C)O[C@H]2C(=O)c2c(C)coc2C1
inactive: Potency [1] | Potency [2] | Potency [3]

OCC1OC(Oc2cc(O)cc(/C=C/c3ccc(OC4OC(CO)C(O)C(O)C4O)cc3O)c2)C(O)C(O)C1O (stereo not given)
inactive: Potency [1] | Potency [2] | Potency [3]

COc1cc(-c2ccc(O)cc2)c(OC)c(O)c1C1=CC(=O)OC1CC(=O)O (stereo not given)
inactive: Potency [1] | Potency [2] | Potency [3]

COC(=O)C1=COC(OC2OC(CO)C(O)C(O)C2O)C2C(COC(=O)/C=C/c3ccc(O)cc3)C(O)C(O)C12 (stereo not given)
inactive: Potency [1] | Potency [2] | Potency [3]

CC1(C)OC(=O)CC(O)C2(C)C1CC(=O)C1(C)C2C(O)CC2(C)C(c3ccoc3)OC(=O)C3OC321 (stereo not given)
inactive: Potency [1] | Potency [2] | Potency [3]

COC(=O)CC[C@H](NC(=O)[C@H](CC(C)C)NC(=O)OCc1ccccc1)C(=O)N[C@@H](Cc1cnc[nH]1)C(=O)N[C@@H](CC(=O)OC)C(=O)CF (Cbz-LE(OMe)HD(OMe)-CH2F)
inactive: Potency [1] | activity change, negative = viability loss [2] -7.97% [at 9.23 µM] | activity change, negative = cell killing [3] -7.81% [at 9.23 µM]

C=CC(C)(O)CC/C=C(\C)C(=O)O[C@@H]1[C@@H](O)[C@H](OC(C)(C=C)CC/C=C(\C)C(=O)O[C@@H]2O[C@H](CO)[C@@H](O)[C@H](O)[C@H]2O)O[C@H](CO)[C@H]1OC(=O)/C(C)=C/CCC(C)(O)C=C (stereo not given in full)
inactive: Potency [1] | activity change, negative = viability loss [2] -6.17% [at 9.23 µM] | activity change, negative = cell killing [3] -2.41% [at 9.23 µM]

Cc1cn2cc(CC(=O)N3CCC4(CC3)CN(Cc3ccc(-n5nccn5)cc3Cl)C4)nc2s1
inactive: Potency [1] | Potency [2] | Potency [3]

Cn1nccc1-c1ccccc1Oc1ccc(S(=O)(=O)Nc2nccs2)cc1C#N
inactive: Potency [1] | Potency [2] | Potency [3]

CC(C)=CCC[C@](C)(O[C@@H]1O[C@H](CO[C@@H]2O[C@@H](CO)[C@H](O)[C@H]2O)[C@@H](O)[C@H](O)[C@H]1O)[C@H]1CC[C@]2(C)[C@@H]1[C@H](O)C[C@@H]1[C@@]3(C)CC[C@H](O[C@@H]4O[C@H](CO)[C@@H](O)[C@H](O)[C@H]4O[C@@H]4O[C@H](CO)[C@@H](O)[C@H](O)[C@H]4O)C(C)(C)[C@@H]3CC[C@]12C
inactive: Potency [1] | Potency [2] | Potency [3]

C[C@H]1CC[C@H]2[C@@H](C=C[C@@](C)(O)[C@]2(C)C(=O)CCO)C1
inactive: Potency [1] | Potency [2] | Potency [3]

C[C@]1(O)CC[C@@H]2C(C(=O)O)=CO[C@@H](O[C@@H]3O[C@H](CO)[C@@H](O)[C@H](O)[C@H]3O)[C@@H]21
inactive: Potency [1] | Potency [2] | Potency [3]

CC(C)C1C(OC(=O)/C=C/c2ccccc2)CC2(C)OC2CCC2(C)OC2C1O (stereo not given)
inactive: Potency [1] | Potency [2] | Potency [3]

CC(=O)C1CCC(=O)N1Cc1ccccc1 (stereo not given)
inactive: Potency [1] | Potency [2] | Potency [3]

C=C(C)[C@@H]1CC[C@]2(CO)CC[C@]3(C)[C@H](CC[C@@H]4[C@@]5(C)CC[C@H](O)C(C)(C)[C@@H]5CC[C@]43C)[C@@H]12
inactive: Potency [1] | Potency [2] | Potency [3]

O=C(/C=C/c1ccc(O)cc1)OC[C@H]1O[C@H](O[C@@]2(CO)O[C@@H](CO)[C@H](O)[C@H]2O)[C@H](O)[C@@H](O)[C@@H]1O
inactive: Potency [1] | Potency [2] | Potency [3]

C=C1C(O)C(OC(=O)c2ccccc2)C2C(C)(C(=O)O)CCCC2(C)C1CC/C(C)=C\CO (stereo not given)
inactive: Potency [1] | Potency [2] | Potency [3]

CC1OC(O[C@@H]2[C@@H](O)[C@H](OC(=O)[C@]34CCC(C)(C)C[C@H]3C3=CCC5[C@@]6(C)CC[C@H](O[C@@H]7O[C@H](C(=O)O)[C@@H](O)[C@H](O[C@@H]8OC[C@@H](O)[C@H](O)[C@H]8O)[C@H]7O[C@@H]7O[C@H](CO)[C@H](O)[C@H](O)[C@H]7O)[C@@](C)(C=O)C6CC[C@@]5(C)[C@]3(C)C[C@H]4O)O[C@H](C)[C@@H]2OC2OC(C)C(OC3OCC(O)C(O)C3O)C(O)C2O)C(O)C(O)C1O (stereo not given in full)
inactive: activity change, negative = inhibition [1] 3.33% [at 12.4 µM] | activity change, negative = viability loss [2] -4.28% [at 9.23 µM] | activity change, negative = cell killing [3] -13.7% [at 9.23 µM]
